# Source: PubChem BioAssay
# D3 antag = antagonists of human D3 dopamine receptor; P35462; D3R cells, DiscoveRx beta-arrestin luminescence, antagonist mode; active compounds read low; max response, negative = inhibition, %; 360,000 compounds, 2.5% hits; in the data active = max response below about -50%; inconclusive = no clear call, values can overlap the other calls; note: % is set by controls: 0 for no effect and ±100 for the full control effect
# Target sequence (P35462 whole entry, looked up): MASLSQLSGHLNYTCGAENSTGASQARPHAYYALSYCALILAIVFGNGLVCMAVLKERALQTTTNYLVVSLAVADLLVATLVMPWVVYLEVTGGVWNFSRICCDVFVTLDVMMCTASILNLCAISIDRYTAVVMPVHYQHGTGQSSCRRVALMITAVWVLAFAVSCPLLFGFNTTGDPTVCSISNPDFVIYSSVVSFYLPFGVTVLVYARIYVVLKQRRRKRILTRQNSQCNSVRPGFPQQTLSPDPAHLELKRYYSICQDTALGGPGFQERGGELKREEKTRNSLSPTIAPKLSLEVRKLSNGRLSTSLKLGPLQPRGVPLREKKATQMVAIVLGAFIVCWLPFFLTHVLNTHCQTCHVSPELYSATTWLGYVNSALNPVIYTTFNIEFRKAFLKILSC
#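 Cells expressing the human receptor were seeded at 1500 cells/well, incubated overnight at 37 degrees C in 5% CO2, then exposed to library compounds with dopamine controls for 90 minutes at 37 degrees C before luminescent detection.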
# PI4K2A block = inhibitors of human PI4K2A; purified PI4K2A, ADP-Glo luminescence, 1 h; active compounds read low; activity change, negative = inhibition, % at 76.9 µM; 420,000 compounds, 0.13% hits; AID 1346378; in the data active = activity change below about -50%; inconclusive = mostly about -30% to -49%;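 note: -100% = wells without enzyme as full effect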
#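 Compounds are screened against recombinant PI4K2A using PI as substrate and ATP, the latter dispensed at 300 microM. Reactions run one hour at ambient temperature before ADP-Glo detection; full inhibition defined by wells lacking enzyme.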
# LDHA block = LDHA (human) enzyme inhibition; P00338; 480,000 compounds, 0.15% hits; activity change, % (values are at about 110 or 230 µM); AID 1347041; purified LDHA, NADH/diaphorase-resazurin fluorescence; active compounds read low; in the data active = activity change below about -30%; inconclusive = mostly about -25% to -30%;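 note: plate controls were DMSO wells for no effect and wells without enzyme for full effect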
#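 Human LDH5 at 2 nM final in Tris HCl pH 7.4 with 0.06 mM NADH and 0.2 mM pyruvate, reacted 5 minutes at room temperature. Remaining NADH coupled via diaphorase/resazurin; resorufin fluorescence read at 0 and 20 minutes, normalized to enzyme-free and DMSO wells.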
# PI5P4K alpha inh = inhibitors of human PI5P4K alpha; PI5P4Kalpha enzyme, ADP-Glo luminescence, 60 min; active compounds read low; max response, %; AID 652105; 330,000 compounds, 1.2% hits; P48426; active = max response of -50% or lower; inconclusive = between -30% and -50%; inactive = -30% or higher; note: value at the top dose of about 77 µM; % is set by controls: 0 for no effect and ±100 for the full control effect
#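 Reactions run in 0.038 M HEPES pH 7.4, 0.28 mM EGTA, 0.1% CHAPS and 5% DMSO, with PI5P4Kalpha, substrate, compound and 5 microM ATP final, one hour at room temperature. Readout is ADP-Glo luminescence.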
# DRD3 agonist = activates the human D3 dopamine receptor | AID 652048 | P35462 | max activation, % | D3R DiscoveRx beta-arrestin cells, luminescence, 90 min | 410,000 compounds, 0.58% hits; in the data active = max activation above about 30%; note: 0% is about no effect
#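 Agonist-mode cell screen: cells plated at 1500/well and incubated overnight at 37 °C, then exposed to library compounds for 90 min at 37 °C. Detection reagent was added for 30–60 min at room temperature, and luminescence was read.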
# Numbers without * were called inactive; u = inconclusive; x = no result given; + = active, no number. Hits are enriched below; roughly 3.3% of the tested compounds scored in any of these assays.
SMILES,D3 antag,PI4K2A block,LDHA block,PI5P4K alpha inh,DRD3 agonist
CCC(=O)OCCNc1cc(Sc2nc3ccccc3s2)c2nonc2c1[N+](=O)[O-],-88*,-7,15,x,-54
CCN(CC)CCOC(=O)c1ccc(NC(=O)/C=C/c2cccs2)cc1,-101*,1,-2,-6,-12
CC(=O)N1CCN(c2oc(-c3cccc(C)c3)nc2S(=O)(=O)c2ccccc2)CC1,x,x,1,x,x
Cc1coc2c(C)c3oc(=O)c(CCC(=O)NCCCn4ccnc4)c(C)c3cc12,-69*,1,-1,-3,-48
O=C(Nc1cccc(Br)c1)c1ccc(CN2CCc3ccccc3C2)cc1,-56*,5,-11,u,-16
CC(=O)NS(=O)(=O)c1ccc(NC(=O)c2ccc(Cl)cc2[N+](=O)[O-])cc1,14,4,-5,10,4
CSC1=NSC2=NC(=O)/C(=C\c3coc4ccccc4c3=O)C(=N)N12,4,2,-6,-57*,1
CC(CC(=O)Nc1ccc(F)cc1Cl)n1cccn1 (stereo not given),x,x,-2,x,x
COc1cccc(OC)c1C(=O)N1CCN(Cc2c[nH]c3ccccc23)CC1,5,7,-16,9,3
CC1=C(C(=O)OCc2ccccc2)C(c2ccccc2[N+](=O)[O-])NC(=O)N1C (stereo not given),1,-1,3,1,12
Cn1c(C=O)c(-c2ccc3cc[nH]c3c2)c2ccccc21,15,5,0,-22,31*
O=C(OCCN1CCCCC1)c1cc2ccccc2o1,-66*,-5,4,1,1
Cn1cccc1/C=N/NC(=O)Cn1cnc2ccccc21,-75*,4,-7,1,3
O=C(NCCN1CCC(Cc2ccccc2)CC1)C1CCN(S(=O)(=O)N2CCC3(CC2)OCCO3)CC1,-50*,-2,-6,0,-7
CC(C)Nc1nc(-c2ccc(NS(C)(=O)=O)cc2)cs1,x,x,-8,x,x
CSc1nn(Cc2cccc(F)c2)c(N(C(C)=O)C(C)=O)c1S(=O)(=O)c1ccccc1,x,19,-32*,x,0
O=C(NNC(=O)c1ccccc1OCCOc1ccccc1)c1ccc(F)cc1F,x,x,16,x,x
N#C/C(=N\Nc1ccc(Cl)cc1)C(N)=S,10,13,-18,u,11
O=C(N1CCOCC1)N1c2ccccc2Sc2ccccc21,-77*,1,-3,x,-6
CC1(C)Cc2c(C#N)c(N3CCN(C(=O)c4ccco4)CC3)nc(-c3ccco3)c2CS1,26,u,1,x,-1
COC(=O)c1ccc(CN2CCC(CO)(CCOc3ccccc3)CC2)cc1,u,0,0,4,-16
CCOc1ccc(NC(=O)c2cc(=O)c3cc(C)c(C)cc3o2)cc1,x,x,5,x,x
[Cl][In]([Cl])[Cl],x,+,-80*,x,5
CCc1ccc(CNCc2ccc(OCC(O)CN(C)Cc3ccccc3)cc2)nc1 (stereo not given),-54*,-4,-4,1,-13
Oc1ccc(-n2nnnc2SCc2cc(Cl)c3c(c2)OCCO3)cc1,x,x,2,x,x
SMILES,D3 antag,PI4K2A block,LDHA block,PI5P4K alpha inh,DRD3 agonist
COCCn1cnc2c1c(=O)n(CC(=O)OCc1ccccc1F)c(=O)n2Cc1ccccc1,x,x,-14,x,x
COc1ccc(/C=N/NC(=O)C[n+]2ccccc2)c(OC)c1OC,-51*,0,-2,11,-12
CCc1ccc2c(CN3CCN(S(=O)(=O)c4cccs4)CC3)cc(=O)oc2c1,-75*,-1,0,-1,-6
CCOC(=O)Cc1cc(I)c(CC(=O)OCC)cc1I,x,x,-1,x,x
CC(C)C[C@H]1CNC(=S)N1C[C@H]1CCCN1C[C@H](Cc1ccccc1)N1C[C@H](Cc2ccc(O)cc2)N(CC2CCCCC2)C1=S,21,-2,-13,-12,13
CCC(C)c1ccccc1OCCOCCN1CCCC1 (stereo not given),-52*,5,-17,1,-25
CC(C)NC(=O)c1ccc2c3n(nc2c1)-c1ccc(Cl)cc1CO3,5,-2,-3,-8,31*
Cc1cccnc1C(NC(=O)C1CCN(CCOc2ccc(F)cc2)CC1)c1ccc(Cl)cc1 (stereo not given),0,-2,-2,2,-22
CC(=O)n1cc([C@H]2C=C(C(=O)NCc3ccccc3)O[C@@H](OCc3ccc(CO)cc3)C2)c2ccccc21,25,0,9,-18,5
CC(C)CN(C(=O)c1cc(-c2ccco2)nc2ccccc12)c1c(N)n(CC(C)C)c(=O)[nH]c1=O,x,x,-3,x,x
CCCN(Cc1ccccc1)C(=O)c1cc2ccccc2oc1=O,x,x,7,x,x
Cc1nc(-c2ccccc2)sc1C(=O)O,11,-12,-5,u,0
O=C(CN1CCN(c2ccccn2)CC1)N1c2ccccc2CCc2ccccc21,-54*,5,-6,8,1
Nc1c(C(=O)NCC2CCCO2)sc2nc3c(c(-c4ccco4)c12)CC/C3=C\c1ccco1 (stereo not given),-4,-76*,13,-100*,-4
Cc1ccc2nc(N3CCN(Cc4nnnn4Cc4ccccc4)CC3)c(C#N)cc2c1,-74*,5,-2,7,0
Cc1cc(C(=O)O)ccc1-c1ccc(/C=C2\NC(=O)N(Cc3ccccc3Cl)C2=O)o1,-3,-6,7,-67*,29
COc1ccccc1-c1cc(C(F)(F)F)nc(S(=O)(=O)CCCC(=O)N2CCCCC2C)n1 (stereo not given),-88*,34,-2,-2,-6
Cc1ccc(NC(=O)CN2CCOCC2)cc1S(=O)(=O)N1CCCCC1,-8,3,-2,5,4
COC(=O)c1c(-c2ccc(Cl)cc2)noc1N1CCN(c2cccc(C)c2C)CC1,x,-1,-1,x,3
Brc1c(-c2ccccc2)nc2n1Cc1ccccc1-2,16,-1,4,-4,-3
CCSc1ncc(Cl)c(C(=O)Nc2nnc(C(C)C)s2)n1,x,x,1,x,x
Cc1cc(C)n(-c2nc3ccccc3nc2N2CCN(C(=O)c3ccccc3Br)CC2)n1,x,x,2,x,x
CCCCN(CC(N)=O)CC(=O)NC(N)=O,x,x,0,x,x
CCn1c2ccccc2c2cc(C=NNC(=O)c3cc(-c4ccc(OC)cc4)n[nH]3)ccc21,x,2,x,x,x
Cc1ccccc1-c1nc(-c2ccccn2)no1,-23,-51*,0,-26,-9
NC(CO)c1ccc2ccccc2c1 (stereo not given),x,x,-4,x,x
Clc1cccc(-c2ccc(-c3nc4ccccn4c3NCc3ccccc3)cc2)c1,22,-7,-3,22,8
CN=c1scc(-c2ccc(OC)cc2)n1/N=C(\C)c1cccnc1,27,-6,-6,-1,35*
COc1ccc(/C=C/CN2CCCC(CO)(Cc3cccc(Cl)c3)C2)cc1 (stereo not given),-60*,-3,0,6,-17
COc1ccc(C(=O)Nc2cc(C(=O)c3ccccc3)c(C)oc2=O)cc1,-62*,4,-6,-5,-8
